The list is not random: actives were taken first. Their share in the collection is about 8.7%.
AMA1 RON2 block: disrupts binding of P. falciparum AMA1 to RON2; AlphaScreen AMA1-biotinylated RON2 peptide binding; Potency, µM (top dose mostly 58.2 µM), for inactives: top-dose activity change, negative = inhibition, actives largely listed as inhibitors; 0.2% of 360,000 active; AID 720542;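 note: 0% = vehicle wells and -100% = peptide control; nearly all actives have a fitted effect of over 45% in size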
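AMA1 (3D7) with his tag at 25 nM final met compounds first, then biotinylated RON2 peptide at 25 nM; detection used donor plus acceptor beads, 10 µg/mL apiece, read by AlphaScreen after 30 min at room temperature.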
Vaccinia Venus: inhibitors of vaccinia virus (Venus reporter) | Vaccinia virus Venus reporter expression, fluorescence | Potency, µM (highest dose often 36.5 µM), for inactives: at the top dose activity change, negative = inhibition, actives largely listed as inhibitors | 0.46% of 330,000 active; calls by dose curve; tested in A549 cells; note: nearly all actives have a fitted effect of over 30% in size
Pf growth 48h: P. falciparum growth inhibition at 48 hours (one generation); P. falciparum luciferase growth in erythrocytes, 48 h; Potency, µM (doses to about 28.7 µM), for the others: top-dose activity change, negative = inhibition, hits mostly inhibitors; 5.9% of 310,000 active
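A one-generation exposure of luciferase-tagged malaria parasites in RPMI 1640/Albumax erythrocyte culture, 37 C and 5% CO2. Inhibition is inferred from decreased luminescence after adding detection reagent.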
Pf growth 96h: P. falciparum growth inhibition at 96 hour, primary screen for plastid delayed-death inhibitors | 6.9% of 320,000 active | Potency, µM (titrated, usually from 28.7 µM), without a hit: at the top dose activity change, negative = inhibition, actives largely listed as inhibitors | P. falciparum luciferase reporter growth, 96 h
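Cell-based qHTS: luciferase-tagged P. falciparum in erythrocytes (2% hematocrit, 0.05% parasitemia final) incubated with compounds for 96 hours, 37 C, 5% CO2; luciferase detection reagent then added and luminescence measured.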
Vaccinia mCherry: inhibitors of vaccinia virus infection (mCherry reporter signal) | Potency, µM (series often up to 36.5 µM), inactives show top-dose activity change, negative = inhibition, most hits filed as inhibitors | 0.63% of 310,000 active | Vaccinia virus mCherry reporter infection, fluorescence; calls by dose curve; tested in A549 cells; note: nearly all actives have a fitted effect of over 35% in size
Numbers without * were called inactive; i = inactive; u = inconclusive; x = not tested or not shown; [ ] = dose if it differs, or a comment. Unless noted, calls come from the whole dose curve; as a rule, active = well fitted curve in the direction sought with a large enough effect; inconclusive = small, poorly fitted or top-dose-only effect, or another doubt; inactive = no such curve, though single readings can be large; an effect the other way counts as inactive or inconclusive. Unless noted, % is set by controls: 0 for no effect and ±100 for the full control effect; potency is the fitted concentration of half-maximal effect.

SMILES | AMA1 RON2 block | Vaccinia Venus | Pf growth 48h | Pf growth 96h | Vaccinia mCherry
Cc1ccc(CNC(=O)C2CCCN(S(=O)(=O)c3cccc4nsnc34)C2)cc1 (stereo not given) | x | -15% | x | x | -21%
CCC(=O)NC1=C(Nc2ccc(N)cc2)C(=O)c2ccccc2C1=O | -19% | -9% | u | u | -9%
O=C(CSc1nc2ccccc2nc1N1CCOCC1)N1CCN(c2ccccc2)CC1 | -18% | 0% | 9.3µM* | u | -30%
Nc1nc(N)nc(-c2cc(Cl)ccc2Cl)n1 | -12% | -9% | -5% | 8.5µM* | i
Cc1cccc(N2CCN(C(=O)CS(=O)(=O)c3cccc4nsnc34)CC2C)c1 (stereo not given) | x | 2% | x | x | 4%
Cc1cc(C)cc(OCC(=O)Nc2nonc2NC(=O)COc2cc(C)cc(C)c2)c1 | -43% | x | u | -20% | x
CCc1sc(N(C(=O)Cc2ccccc2)c2ccccc2)nc1-c1ccccc1 | -5% | -2% | 13µM* | x | -13%
CCC(C)NC(=O)CCCN1C(=O)CCn2nc(-c3cccn3C)cc21 (stereo not given) | x | 9% | x | x | 4%
Cc1ccc(NC(=O)COc2ccccc2C#N)cc1S(=O)(=O)N1CCCCCC1 | 1% | x | u | 8.3µM* | x
COCCn1nnnc1C(c1cccc(C#N)c1)N1CCCCCC1 (stereo not given) | -2% | -10% | u | 0% | -5%
COc1ccc(C(=O)NNC(=O)C(NC(=O)c2ccccc2NC(=O)c2ccco2)C(C)C)cc1 (stereo not given) | 103% | -1% | -4% | 2% | i
CCOc1ccc(CCNC(=O)C2CCN(S(=O)(=O)N3CC(C)CC(C)C3)CC2)cc1OCC (stereo not given) | 3% | x | -19% | -12% | x
COc1ccc(-c2[nH]c(-c3ccccc3)nc2SCC(=O)Nc2ccc3c(c2)OCO3)cc1 | x | -6% | x | x | -5%
O=C(CCCn1c(=O)c2cccn2c2ccccc21)NCc1ccccc1Br | x | -12% | x | x | -8%
COc1ccc(NC(=O)C(c2ccc(Cl)cc2)C(C)C)cn1 (stereo not given) | 5% | 9% | 1.5µM* | u | -5%
CC(C(=O)Nc1cc([N+](=O)[O-])ccc1Cl)N1CCN(c2ccccc2O)CC1 (stereo not given) | 0%[2.32 µM] | u | 6.6µM* | u | u
Cc1ccc(NC(=O)/C=C/c2ccc([N+](=O)[O-])s2)cc1 | -15% | 20% | u | u | -14%
COc1ccc(CN2CCCC(c3nc(-c4ccncc4)ncc3-c3ccccc3C)C2)c(OC)c1 (stereo not given) | x | -20% | x | x | -30%
Cc1ccc(S(=O)(=O)c2nc(S(C)(=O)=O)sc2N(C)C)cc1 | -5% | 11µM* | -25% | -1% | -16%[1.46 µM]
CCc1sc(N(C(=O)Cc2ccccc2)c2ccc(F)cc2)nc1-c1ccccc1 | -1% | -26% | x | 27% | x
CCOCCCNC(=O)c1ccc2c(=O)n(CCc3ccccc3)c(=O)[nH]c2c1 | x | 13% | x | x | 2%
C1CCN(c2c3c(nc4nnnn24)CCCC3)CC1 | 0% | -4% | 5% | 10µM* | x
COC(=O)c1sc2cccc(F)c2c1S(=O)(=O)N1CCN(c2cccc(OC)c2)CC1 | x | -5% | x | x | 0%
COCCN(C(=O)COC(=O)c1c(-c2ccccc2)noc1C)c1c(N)n(Cc2ccccc2)c(=O)[nH]c1=O | -3% | -10% | u | 12µM* | -8%
Fc1ccccc1N1CCN(Cc2nc(-c3ccccc3)no2)CC1 | 17% | x | -7% | x | x
SMILES | AMA1 RON2 block | Vaccinia Venus | Pf growth 48h | Pf growth 96h | Vaccinia mCherry
COc1ccc(OCc2cc(C(=O)N(C)Cc3cnccn3)no2)c(Cl)c1 | -7% | -12% | 69% | u | i
COc1cc(/C=N/NC(=O)c2cccc([N+](=O)[O-])c2)ccc1OCc1ccccc1 | 5% | x | 17µM* | 9.3µM* | x
Cc1csc(NC(=O)Nc2ccc(Cl)cc2)n1 | -14% | x | x | x | x
CNC(=S)N=Nc1c(O)[nH]c2ccc(C(C)C)cc12 | 26% | u | u | 6.6µM* | -11%
COC(=O)c1sccc1S(=O)(=O)N1CCN(c2ccccc2)CC1 | x | 1% | x | x | 9%
Cc1ccc(-c2cc(C(F)F)n3ncc(C(=O)Nc4c(C)nn(Cc5c(Cl)cccc5Cl)c4C)c3n2)cc1 | -9% | -14% | u | 2.3µM* | i
COc1cc([N+](=O)[O-])ccc1NC(=O)Nc1nc2c(s1)CCCC2 | 2% | -18% | 1.5µM* | -5% | i
O=c1cc(Nc2cccc(Br)c2)[nH]c(=O)[nH]1 | 6% | -2% | -18% | 12µM* | 0%
Cc1ccc(Cn2nnc3c(=O)n(Cc4cc(C)ccc4C)cnc32)cc1 | 0% | -6% | u | 1.5µM* | i
O=C1c2ccccc2C(=O)N1c1nc(-c2cccs2)cs1 | -4% | -19% | 50% | 15µM* | x
COc1ccc2c(c1)c(CC(=O)Nc1ccccc1OC)c(C)n2C(=O)c1ccc(Cl)cc1 | -22% | -13% | 0% | 5.2µM* | i
COc1ccc(CNC(=O)C(c2cccs2)N(Cc2ccco2)C(=O)Cc2cccs2)cc1 (stereo not given) | -8% | -22% | 13µM* | 13% | -40%
CC(C(=O)Nc1ccc(S(=O)(=O)N2CCCC2)cc1)N1CCc2ccccc2C1 (stereo not given) | u | x | 12µM* | u | x
CCOC(=O)c1c(-c2ccc(OC)cc2)oc2ccc(OCc3ccccc3C)cc12 | x | 7% | x | x | 4%
CC(=O)Nc1ccc(S(=O)(=O)NCCN2CCNC2=O)cc1Cl | 4% | x | u | 7.4µM* | x
CC1CCN(C(c2ccc(F)cc2)c2sc3nc(-c4ccco4)nn3c2O)CC1 (stereo not given) | x | -16% | x | x | -12%
Cc1cc(C(=O)N/N=C/c2ccc(C)s2)n[nH]1 | 12% | -8% | 93% | u | -8%
O=C(Nc1ccncc1)c1cccc(S(=O)(=O)N2CCN(c3ccc(F)cc3)CC2)c1 | -27% | -29% | u | 12µM* | u
Cc1ccc(C)c(Cn2c(=O)c3c(nc4n3CCN4Cc3ccco3)n(C)c2=O)c1 | -4% | x | 8.3µM* | u | x

From PubChem
